16 compounds from PubChem BioAssay (EPA / NIEHS) can be followed below.

Each structure is given as a SMILES string. The source made the active and inactive calls. The calls were made as follows: active = hit-call score of the fitted dose curve at least 0.9, where 1 is the maximum; inactive = score below 0.9.

A short description of test [1]: BSK_hDFCGF_SRB: Viability Assessment in the BioMAP Diversity Plus: hDFCGF Assay (AID 2283061).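 Also: cells exposed to compound for 24 h before the read.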 The following applies: primary human foreskin fibroblasts. The essentials: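 Primary human foreskin fibroblasts; 24 h post-dose; fixed 10% TCA, stained 0.1% SRB, A560 read; total protein as overt cytotoxicity measure; curves fit bidirectionally vs DMSO control.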
Read-out in test [2]: TIMP metallopeptidase inhibitor 1 (TIMP1), TIMP1 (gene 7076)
The test is described as follows: BSK_hDFCGF_TIMP1: BioMAP Diversity Plus: hDFCGF Assay for TIMP metallopeptidase inhibitor 1 (TIMP1) Biomarker Activity (AID 2283062). The following applies: primary human foreskin fibroblasts; actives raise or lower the signal. In a few lines:
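ELISA readout of TIMP-1 from human dermal foreskin fibroblast cultures 24 h post-dosing. Curves were fitted in both directions against DMSO baseline, with SRB total-protein staining in parallel cultures as a cytotoxicity check.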

Read-out in test [3]: Monokine induced gamma interferon (MIG), CXCL9 (gene 4283)
The test is described as follows: BSK_hDFCGF_MIG: BioMAP Diversity Plus: hDFCGF Assay for Monokine induced gamma interferon (MIG) Biomarker Activity (AID 2283063). Particulars: primary human foreskin fibroblasts; actives raise or lower the signal. The essentials:
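Fibroblasts (human foreskin, primary) dosed, 24 h, MIG by ELISA; fit bidirectional vs DMSO.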

Read-out in test [4]: Matrix Metallopeptidase 1 (MMP1), MMP1 (gene 4312)
Nature of the test: BSK_hDFCGF_MMP1: BioMAP Diversity Plus: hDFCGF Assay for Matrix Metallopeptidase 1 (MMP1) Biomarker Activity (AID 2283064). Particulars: primary human foreskin fibroblasts; actives raise or lower the signal. The essentials: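 ELISA read-out of MMP1 from human foreskin fibroblasts (primary skin cells), 24 h post-dose. Gain or loss of signal was fitted bidirectionally versus DMSO negative control; cytotoxicity was checked by SRB in parallel cultures.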

Read-out in test [5]: Vascular cell adhesion molecule 1 (VCAM1), VCAM1 (gene 7412)
The test is described as follows: BSK_hDFCGF_VCAM1: BioMAP Diversity Plus: hDFCGF Assay for Vascular cell adhesion molecule 1 (VCAM1) Biomarker Activity (AID 2283065).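 As to AC50: VCAM-1 protein level quantified by ELISA after 24 h chemical exposure.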 The following applies: primary human foreskin fibroblasts; actives raise or lower the signal. The essentials: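 ELISA read-out of VCAM-1 on human skin fibroblasts, 24 h post-dose; gain or loss of signal fitted bidirectionally against DMSO baseline.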

Read-out in test [6]: Plasminogen activator inhibitor-1 (PAI1), SERPINE1 (gene 5054)
The test is described as follows: BSK_hDFCGF_PAI1: BioMAP Diversity Plus: hDFCGF Assay for Plasminogen activator inhibitor-1 (PAI1) Biomarker Activity (AID 2283066). Particulars: primary human foreskin fibroblasts; actives raise or lower the signal. In a few lines:
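Human skin fibroblast cultures receive chemical for 24 h before PAI-1 is measured by ELISA; signal changes are fitted bidirectionally against DMSO-treated wells.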

Read-out in test [7]: Intercellular Adhesion Molecule 1 (ICAM1), ICAM1 (gene 3383)
The test is described as follows: BSK_KF3CT_ICAM1: BioMAP Diversity Plus: KF3CT Assay for Intercellular Adhesion Molecule 1 (ICAM1) Biomarker Activity (AID 2283067). The following applies: primary human keratinocytes with fibroblasts; actives raise or lower the signal. In a few lines:
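ELISA readout of ICAM-1; KF3CT human skin co-culture (keratinocytes + foreskin fibroblasts), 24 h post-dose; gain/loss fit vs DMSO baseline.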

Read-out in test [8]: Interferon-gamma inducible Protein 10 (IP10), CXCL10 (gene 3627)
The test is described as follows: BSK_KF3CT_IP10: BioMAP Diversity Plus: KF3CT Assay for Interferon-gamma inducible Protein 10 (IP10) Biomarker Activity (AID 2283068). The following applies: primary human keratinocytes with fibroblasts; actives raise or lower the signal. In a few lines: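 KF3CT co-culture (keratinocytes + foreskin fibroblasts), 24 h compound, IP-10 by ELISA; bidirectional fit vs DMSO baseline.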

Test [9] in a line: BSK_KF3CT_SRB: Viability Assessment in the BioMAP Diversity Plus: KF3CT Assay (AID 2283069).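 Also: total protein by sulforhodamine B staining as a cytotoxicity measure; read 24 h after compound addition.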 Particulars: primary human keratinocytes with fibroblasts. In a few lines:
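SRB read-out at 560 nm (0.1% stain, TCA-fixed cells) gauges overt cytotoxicity in a human skin keratinocyte–fibroblast co-culture 24 h post-dosing. Signal change was fitted bidirectionally relative to DMSO control.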

Read-out in test [10]: Interleukin-1 alpha (IL1a), IL1A (gene 3552)
Nature of the test: BSK_KF3CT_IL1a: BioMAP Diversity Plus: KF3CT Assay for Interleukin-1 alpha (IL1a) Biomarker Activity (AID 2283070). The following applies: primary human keratinocytes with fibroblasts; actives raise or lower the signal. In a few lines:
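Primary skin co-culture (keratinocytes, foreskin fibroblasts), 24 h exposure; ELISA for IL-1a; bidirectional curve fit vs DMSO.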

For `O=S(=O)(O)C(F)(F)C(F)(F)C(F)(F)C(F)(F)F`, the outcome in [1], in [2], in [3], in test [4], in test [5] and in test [6] was inactive. The result in [7], in test [8], in [9] and in [10] was inactive.

On to `Sc1ccccc1`, for which the result in [1], in [2], in [3], in [4], in test [5] and in test [6] was inactive. Besides, the outcome in test [7], in test [8], in test [9] and in [10] was inactive.

As to `ClC1=C(Cl)[C@]2(Cl)[C@@H]3[C@@H]4C[C@@H]([C@H]5O[C@@H]45)[C@@H]3[C@@]1(Cl)C2(Cl)Cl`, the result in test [1], in test [2], in test [3], in test [4], in test [5] and in test [6] was inactive. Besides, the outcome in test [7], in test [8], in test [9] and in test [10] was inactive.

`Nn1cnnc1`: the result in test [1], in test [2], in test [3], in test [4], in test [5] and in test [6] was inactive. In addition, the result in test [7], in [8], in [9] and in test [10] was inactive.

Turning to `CCCCCCCCOC(=O)c1ccccc1C(=O)OCCCCCCCC`, the result in test [1], in test [2], in test [3], in test [4], in [5] and in test [6] was inactive. The result in test [7], in [8], in test [9] and in test [10] was inactive.

As for `c1cc2ccc3cccc4ccc(c1)c2c34`, the outcome in test [1], in test [2], in test [3], in test [4], in test [5] and in test [6] was inactive. For the same compound, the outcome in test [7], in test [8], in test [9] and in test [10] was inactive.

`CN(C)c1nc(=O)n(C2CCCCC2)c(=O)n1C`: the outcome in test [1], in test [2], in test [3], in [4], in [5] and in test [6] was inactive. For the same compound, the outcome in test [7], in [8], in test [9] and in test [10] was inactive.

For `N#Cc1ccc(N(CC(N)=O)CC(F)(F)F)cc1C(F)(F)F`, the outcome in [1], in test [2], in test [3], in [4], in test [5] and in [6] was inactive. For the same compound, the result in test [7], in test [8], in test [9] and in [10] was inactive.

`CCC(=O)O[C@H]1CC[C@H]2[C@@H]3CCC4=CC(=O)CC[C@]4(C)[C@H]3CC[C@]12C`: the AC50 is 36.1 µM (active) in [1]; 33.8 µM (active) in test [2]; 36.9 µM (active) in [3]; 35.9 µM (active) in test [4]; 31.4 µM (active) in [5]; 39.1 µM (active) in test [6]. The AC50 in [7] is 37.5 µM (active); in test [8], 32.1 µM (active); in test [9], 36.3 µM (active); in test [10], 32.7 µM (active).

Turning to `COc1ccc(O)c(C(C)(C)C)c1`, the result in [1], in [2], in [3], in test [4], in [5] and in [6] was inactive. The result in [7], in test [8], in test [9] and in [10] was inactive.

`CCCCCCOC(=O)c1ccccc1C(=O)OCCCCCC`: the outcome in test [1], in [2], in test [3], in [4], in test [5] and in test [6] was inactive. In addition, the outcome in test [7], in test [8], in test [9] and in [10] was inactive.

In the case of `CCNc1nc(NC(C)C)nc(SC)n1`, the outcome in [1], in [2], in test [3], in test [4], in test [5] and in test [6] was inactive. Further, the outcome in test [7], in test [8], in test [9] and in [10] was inactive.

As for `Clc1ccc(Cl)cc1`, the result in [1], in [2], in test [3], in test [4], in [5] and in test [6] was inactive. The outcome in test [7], in test [8], in test [9] and in test [10] was inactive.

`CCOC(=O)C(O)(c1ccc(Cl)cc1)c1ccc(Cl)cc1`: the result in test [1], in [2], in [4], in test [7], in test [8] and in test [9] was inactive. Also, the result in [10] was inactive. Further, the results for the concentration at half-maximal activity (AC50) in [3], in test [5] and in [6] were 14.3 µM (active), 26.9 µM (active) and 13.2 µM (active), respectively.

Regarding `CN(C)CCO`, the result in test [1], in test [2], in test [3], in [4], in test [5] and in test [6] was inactive. In addition, the result in test [7], in [8], in [9] and in [10] was inactive.

Consider `C=CC(N)=O`, for which the result in test [1], in test [2], in [3], in test [4], in test [5] and in test [6] was inactive. In addition, the outcome in test [7], in [8], in test [9] and in [10] was inactive.

As usually defined, the AC50 is the concentration at which the activity in the assay is half-maximal.
